{
  "source": "PubChem BioAssay (NCATS)",
  "note": "Results filed as inconclusive are left out. Unmarked numbers belong to inactive results. Calls of active or inactive are those of the source. The call rests on the fitted dose curve; in most records, active means well fitted inhibition curve with a large enough effect; inconclusive means small, poorly fitted or top-dose-only effect; inactive means flat fitted curve, though single readings scatter. On the % scale 0 is the no-effect control and ±100 the full control effect.",
  "data": [
    {"biological_target": "Calcium and integrin-binding protein 1 (Homo sapiens) (UniProt Q99828)", "sequence (Q99828 whole entry, looked up)": "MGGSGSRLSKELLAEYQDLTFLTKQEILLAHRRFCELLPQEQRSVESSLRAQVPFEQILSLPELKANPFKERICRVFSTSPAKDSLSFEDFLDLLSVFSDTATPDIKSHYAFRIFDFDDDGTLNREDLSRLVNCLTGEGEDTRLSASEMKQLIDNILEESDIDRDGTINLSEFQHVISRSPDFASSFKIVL", "experiment": "Primary qHTS for Identification of Calcium Integrin Binding Protein 1 (CIB1) Competitor (AID 1508620);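 further: GST tagged CIB1 binding a fluorescein labelled alphaIIb integrin peptide tracer; top concentration of the series differs between compounds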", "details": "CIB1-GST / FITC-alphaIIb peptide fluorescence polarization; series mostly up to 57.7 µM; activity change, negative = inhibition: at the top concentration", "excerpt": "Assay Provider: Ulhas P. Naik, PhD Sidney Kimmel Medical College Thomas Jefferson University, Philadelphia, PA Primary function of platelets is to maintain hemostasis. At the site of vascular injury, platelets adhere to adhesive proteins such as collagen and von Willebrand factor. Adherent platelets are activated and generate soluble platelet agonists such as thrombin, ADP and thromboxane A2. Following exposure of circulating platelets to these agonists, results in platelet shape change, granule secretion and activation of platelet integrin alphaIIb-beta3. Ligand binding to activated integrin alphaIIb-beta3 triggers outside-in signaling, leading to platelet aggregation, stabilization of platelet plug, and clot retraction. Upon atherosclerotic plaque rupture also causes platelet plug formation, which underlies a number of cardiovascular diseases such as myocardial infraction and stroke. A number of anti-platelet drugs such as aspirin, clopidogrel, prasugrel, vorapaxar, and eptifibatide are currently available to prevent the thrombotic complications. However, these anti-platelet agents have several limitations including inherent variability in individual responses, developing resistance, and serious bleeding side effects. For these reasons they are not suitable for long-term protection. Based on the experiences with current anti-platelet drugs, it appears that the most useful therapeutic approach is to intersect the secondary responses such as integrin outside-in signaling or recruitment of platelets by TxA2 and secreted ADP. Compounds, which can largely preserve the primary hemostatic function of platelets but inhibit secondary response will be most desired therapeutic agents for treatment of cardiovascular disease. CIB1 is a calcium integrin binding protein, which specifically interact with the alphaIIb subunit of integrin alphaIIb-beta3. Binding of CIB1 to alphaIIb regulates the outside-in signaling in platelets, which is needed for thrombus stabilization and thrombus growth. […] Therefore, we propose that discovery of a small molecule that can prevent the association of CIB1 and alphaIIb-beta3 will be a potential anti-platelet agent that can block the thrombus formation without undue effect on hemostasis. Reference: [1] Naik MU, Nigam A, Manrai P, et al. CIB1 deficiency results in impaired thrombosis: the potential role of CIB1 in outside-in signaling through integrin alpha IIb beta 3. J Thromb Haemost.\nPROTOCOL TABLES SEQUENCE No. (1, 2, 3, etc.); […] (e.g., Cells, Incubation, Reagent, etc.); VALUE and DESCRIPTION. 1; Reagent; 3 uL; Protein or buffer (4/3x) 2; Compound; 46 nL; Control inhibitor / compound library 3; Time; 15 min; Room temperature incubation 4; Reagent; 1 uL; Fluorescent labeled peptide (4x) 5; Time; 1000 rpm; Centrifuge 6; Time; 15 min; Room temperature incubation 7; Detection; Ex 480/ Em 540; ViewLux Fluorescence Read NOTES (numbers refer to sequence above) 1; Protein Mixture: C1B1-GST (final concentrations of 1 uM). […] 3; Room temperature incubation. 4; Fluorescent Labeled Peptide: FITC-aIIb (final concentration of 100 nM). Sequence of alphaIIb peptide: Acetyl-[…]-FITC (purity is 95.83%). 5; Centrifuge 1000 rpm (164 g) for 15 seconds. 6; Room temperature incubation. 7; ViewLux Fluorescent Polization Read: excitation = 480(20) / emission = 540(25) S and P; FITC Dichroic mirror.", "values": [
      {"smiles": "c1ccc2c(CN3CCNCC3)cccc2c1", "activity change, negative = inhibition": "-1.14%"},
      {"smiles": "O=C(N[C@H]1CN2CCC1CC2)c1ccc(Cl)cc1", "outcome": "inactive"},
      {"smiles": "C1CCC(NC2CCCCC2)CC1", "activity change, negative = inhibition": "-5.93% [at 114 µM]"},
      {"smiles": "O=S(=O)(c1ccc(Cl)cc1)c1ccc(Cl)cc1", "activity change, negative = inhibition": "4.17% [at 228 µM]"},
      {"smiles": "CCO/N=C(\\CC)C1=C(O)CC(c2c(C)cc(C)cc2C)CC1=O", "note": "(stereo not given)", "activity change, negative = inhibition": "-6.75% [at 228 µM]"},
      {"smiles": "CCOC(=O)c1c(C(C#N)=CN)c2ccc(Cl)c(Cl)c2n1C", "activity change, negative = inhibition": "0.471%"},
      {"smiles": "CC1(N2CCC(n3c([C@@H]4CCCNC4)nc4ccccc43)CC2)CCCCCCC1", "outcome": "inactive"},
      {"smiles": "NC1CC1c1ccccc1", "note": "(stereo not given)", "activity change, negative = inhibition": "3.45%"},
      {"smiles": "CC(O)=C(C#N)C(=O)Nc1cc(Br)ccc1Br", "activity change, negative = inhibition": "-3.61%"},
      {"smiles": "C[C@]12COC(=O)C[C@@H]1CC[C@@H]1[C@H]2CC[C@@]2(C)[C@H]1CC[C@]2(C)O", "activity change, negative = inhibition": "-0.75%"},
      {"smiles": "CC(C)[C@]12O[C@@H]1[C@@H]1O[C@]13[C@]1(O[C@H]1C[C@@H]1C4=C(CC[C@@]13C)C(=O)OC4)[C@H]2O", "activity change, negative = inhibition": "-8.26%"},
      {"smiles": "O=C(O)CNC(=O)c1c(O)c2ccccc2n(Cc2ccccc2)c1=O", "outcome": "inactive"},
      {"smiles": "CCN1CCN(C(=O)Cc2ccc(Nc3ncc(F)c(Nc4ccc(C(=O)Nc5ccccc5Cl)cc4)n3)cc2)CC1", "outcome": "inactive"},
      {"smiles": "CC[N+]1(CCOC(=O)C(O)(c2ccccc2)c2ccccc2)CCCCC1", "activity change, negative = inhibition": "1.52% [at 114 µM]"},
      {"smiles": "Cc1nc(-c2ccc(-c3ccc(C(=O)N4CCc5cc6c(cc54)C4(CCN(C)CC4)CO6)cc3)c(C)c2)no1", "activity change, negative = inhibition": "-5.07%"},
      {"smiles": "COC(=O)c1cncn1C(C)c1ccccc1", "note": "(stereo not given)", "activity change, negative = inhibition": "4.34% [at 114 µM]"},
      {"smiles": "O=c1cccc2n1CC1CNC[C@H]2C1", "activity change, negative = inhibition": "-7.16%"},
      {"smiles": "COc1ccc2c(c1)[C@]13CCCCC1C(C2)N(C)CC3", "note": "(stereo not given in full)", "activity change, negative = inhibition": "-1.49%"},
      {"smiles": "CN1[C@H]2CC(O)C[C@H]1[C@H]1O[C@H]12", "note": "(stereo not given in full)", "activity change, negative = inhibition": "-4.26%"},
      {"smiles": "C[C@]12CC[C@H](O)CC1=CC[C@H]1[C@H]3CCC(=O)[C@@]3(C)CC[C@@H]12", "activity change, negative = inhibition": "-2.36%"},
      {"smiles": "COc1cc2cc(c1Cl)N(C)C(=O)C[C@H](OC(=O)C(C)C)[C@]1(C)O[C@H]1[C@H](C)[C@@H]1C[C@@](O)(NC(=O)O1)[C@H](OC)C=CC=C(C)C2", "activity change, negative = inhibition": "5.5%"},
      {"smiles": "C=C1C[C@H]2[C@H]3CCC(=O)[C@@]3(C)CC[C@@H]2[C@@]2(C)C=CC(=O)C=C12", "activity change, negative = inhibition": "-8.42%"},
      {"smiles": "CC(C)[C@]12O[C@H]1[C@@H]1O[C@]13[C@]1(O[C@H]1C[C@H]1C4=C(CC[C@@]13C)C(=O)OC4)[C@@H]2O", "activity change, negative = inhibition": "3.48% [at 114 µM]"},
      {"smiles": "Nc1ccc(Sc2ccc(N)cc2)cc1", "activity change, negative = inhibition": "-9.52% [at 228 µM]"},
      {"smiles": "O=[N+]([O-])/N=C1\\NCCN1Cc1ccc(Cl)nc1", "activity change, negative = inhibition": "0.526% [at 114 µM]"},
      {"smiles": "CC(C)(O)C=CC(=O)[C@](C)(O)[C@H]1[C@H](O)C[C@]2(C)[C@@H]3CC=C4[C@@H](C=C(O)C(=O)C4(C)C)[C@]3(C)C(=O)C[C@@]12C", "activity change, negative = inhibition": "-2.55%"},
      {"smiles": "O=C(Oc1ccc([N+](=O)[O-])cc1)N1CCC(C(O)(c2ccc3c(c2)OCO3)c2ccc3c(c2)OCO3)CC1", "outcome": "inactive"},
      {"smiles": "C[C@H]([C@H](O)CCC(C)(C)O)[C@H]1CC[C@@]2(O)C3=CC(=O)[C@@H]4C[C@@H](O)[C@@H](O)C[C@]4(C)[C@@H]3CC[C@]12C", "activity change, negative = inhibition": "-1.08%"},
      {"smiles": "CC(=O)OCC1=C(C(=O)O)N2C(=O)[C@@H](N)[C@@H]2SC1", "activity change, negative = inhibition": "-2.32%"},
      {"smiles": "Nc1c(Cl)c(Cl)c(Cl)c(Cl)c1Cl", "activity change, negative = inhibition": "4.22% [at 228 µM]"},
      {"smiles": "O=c1[nH]c2ccccc2n1C1CCN(Cc2ccc(-c3[nH]c4cc5ncnc5cc4nc3-c3ccccc3)cc2)CC1", "activity change, negative = inhibition": "-2.47%"},
      {"smiles": "O=C(NCC1CCOCC1)c1cnc(Nc2ccc(Cl)cc2Cl)nc1C(F)(F)F", "outcome": "inactive"},
      {"smiles": "O=[N+]([O-])c1c2ccccc2cc2ccccc12", "activity change, negative = inhibition": "-6.19% [at 228 µM]"},
      {"smiles": "O=[N+]([O-])c1cc([N+](=O)[O-])c2ccccc2c1", "activity change, negative = inhibition": "-18.4% [at 228 µM]"},
      {"smiles": "CCC(=O)OC1CCC2C3CCC4=CC(=O)CC[C@@]4(C)C3CC[C@]12C", "note": "(stereo not given in full)", "activity change, negative = inhibition": "-1.42%"},
      {"smiles": "O=[N+]([O-])c1c(Cl)c(Cl)cc(Cl)c1Cl", "activity change, negative = inhibition": "-4.51% [at 228 µM]"},
      {"smiles": "Cc1c(N)nc([C@H](CC(N)=O)NC[C@@H](N)C(N)=O)nc1C(=O)N[C@H](C(=O)N[C@@H](C)[C@H](O)[C@@H](C)C(=O)N[C@@H](C(=O)NCCc1nc(-c2nc(C(=O)NCCC[S+](C)C)cs2)cs1)[C@@H](C)O)C(O[C@H]1O[C@H](CO)[C@H](O)[C@@H](O)[C@@H]1O[C@H]1O[C@H](CO)[C@@H](O)[C@H](OC(N)=O)[C@H]1O)c1cnc[nH]1", "note": "(stereo not given in full)", "activity change, negative = inhibition": "-0.483%"},
      {"smiles": "CC[C@@]1(O)C(=O)OCc2c1cc1n(c2=O)Cc2cc3ccccc3nc2-1", "activity change, negative = inhibition": "0.283%"},
      {"smiles": "C[C@]12CC[C@@H]3[C@@H](CCC4=CC(=O)CC[C@@H]43)[C@@H]1CC[C@@H]2OC(=O)CCc1ccccc1", "activity change, negative = inhibition": "0.703%"},
      {"smiles": "CC1=C(C(=O)O)N2C(=O)[C@@H](N)[C@H]2SC1", "activity change, negative = inhibition": "6.59%"}
    ]}
  ]
}
